Experimental data reported in the supplement of paper PMC8975748.
Where a name gives a salt, the structure may show the parent alone.

System: Saccharomyces cerevisiae BY4741 SeMeCo community
Assay: z-score of subpopulation abundance vs DMSO median, subpopulation auxotrophic for U; higher = larger share of this subpopulation than in DMSO controls
Settings: 10 µM; 24 h; SM minimal medium; subpopulation (auxotrophy): U
Protocol: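 Fluorescent four-plasmid SeMeCo (self-establishing metabolically cooperating S. cerevisiae BY4741 community; plasmids pH-mRuby2, pL-mWasabi, pU-eCFP, pM-TagRFP657) was grown 24 h in minimal SM medium with each Selleck FDA-approved drug at 10 µM in 384-well plates. Cells were fixed and imaged by high-content confocal microscopy. For each auxotrophic subpopulation (and the prototroph), a z-score gives the deviation from the DMSO vehicle-control population median.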

SMILES	z-score of subpopulation abundance
CN1CCN(c2cc3c(cc2F)c(=O)c(C(=O)O)cn3-c2ccc(F)cc2)CC1 [Difloxacin hydrochloride]	-0.57
C[C@H]1c2cccc(O)c2C(O)=C2C(=O)[C@]3(O)C(O)=C(C(N)=O)C(=O)[C@@H](N(C)C)[C@@H]3[C@@H](O)[C@@H]21 [Doxycycline monohydrate]	-0.54
O=C1c2c(O)ccc(O)c2C(=O)c2c(NCCNCCO)ccc(NCCNCCO)c21 [Mitoxantrone 2HCl]	-1.69
CO[C@@H]1[C@@H](OC(N)=O)[C@@H](O)[C@H](Oc2ccc3c(O)c(NC(=O)c4ccc(O)c(CC=C(C)C)c4)c(=O)oc3c2C)OC1(C)C [Novobiocin Sodium]	0.65
CCN(CC)CCOC(=O)c1ccc(N)cc1Cl [Chloroprocaine HCl]	0.25
Nc1nc2c(ncn2COC(CO)CO)c(=O)[nH]1 [Ganciclovir]	0.17
C[C@]12CC[C@@H]3c4ccc(O)cc4CC[C@H]3[C@@H]1CCC2=O [Estrone]	-0.57
Cc1ncc([N+](=O)[O-])n1CCO [Metronidazole]	-0.5
OC(c1ccccc1)(c1ccccc1)C12CC[N+](CCOCc3ccccc3)(CC1)CC2 [Umeclidinium bromide]	-0.23
CCOC(=O)C1=C[C@]2(CC)CCCN3CCc4c(n1c1ccccc41)[C@@H]32 [Vinpocetine]	0.11
CC[C@H](C)[C@H](N)C1=N[C@H](C(=O)N[C@@H](CC(C)C)C(=O)N[C@H](CCC(=O)O)C(=O)N[C@H](C(=O)N[C@H]2CCCCNC(=O)[C@H](CC(N)=O)NC(=O)[C@@H](CC(=O)O)NC(=O)[C@H](Cc3cnc[nH]3)NC(=O)[C@@H](Cc3ccccc3)NC(=O)[C@H]([C@@H](C)CC)NC(=O)[C@@H](CCCN)NC2=O)[C@@H](C)CC)CS1 [Bacitracin]	0.29
N[C@@H]1CN(c2c(F)cc3c(=O)c(C(=O)O)cn([C@@H]4C[C@@H]4F)c3c2Cl)CC12CC2 [Sitafloxacin Hydrate]	1.07
CCCCCCCCCC(=O)NC1C(Oc2c3cc4cc2Oc2ccc(cc2Cl)C(OC2OC(CO)C(O)C(O)C2NC(C)=O)C2NC(=O)C(NC(=O)C4NC(=O)C4NC(=O)C(Cc5ccc(c(Cl)c5)O3)NC(=O)C(N)c3ccc(O)c(c3)Oc3cc(O)cc4c3)c3ccc(O)c(c3)-c3c(OC4OC(CO)C(O)C(O)C4O)cc(O)cc3C(C(=O)O)NC2=O)OC(CO)C(O)C1O (stereo not given) [Teicoplanin]	-0.01
Nc1ccc(S(=O)(=O)Nc2ccnn2-c2ccccc2)cc1 [Sulfaphenazole]	0.18
CN1C(C(=O)Nc2ccccn2)=C(O)c2ccccc2S1(=O)=O [Piroxicam]	-0.17
Cc1cc(-n2c(=O)[nH]c(=O)n(C)c2=O)ccc1Oc1ccc(SC(F)(F)F)cc1 [Toltrazuril]	-0.51
Nc1c(Br)cc(Br)cc1CN[C@H]1CC[C@H](O)CC1 [Ambroxol HCl]	-0.79
COC(=O)C1=C(C)NC(C)=C(C(=O)OC(C)(C)CN(C)CCC(c2ccccc2)c2ccccc2)C1c1cccc([N+](=O)[O-])c1 (stereo not given) [Lercanidipine hydrochloride]	-1.5
CC(C)COCC(CN(Cc1ccccc1)c1ccccc1)N1CCCC1 (stereo not given) [Bepridil hydrochloride]	-0.09
CN1CCC[C@@H]1Cc1c[nH]c2ccc(CCS(=O)(=O)c3ccccc3)cc12 [Eletriptan HBr]	-0.94

SMILES	z-score of subpopulation abundance
OC[C@H]1O[C@H](OCC2O[C@@H](O)[C@H](O)[C@@H](O)[C@@H]2O)[C@H](O)[C@@H](O)[C@H]1O (stereo not given in full) [Melibiose]	0.61
C/C=C1\[C@H]2C=C(C)C[C@]1(N)c1ccc(=O)[nH]c1C2 [(-)-Huperzine A (HupA)]	0.2
CCc1nc(N)nc(N)c1-c1ccc(Cl)cc1 [Pyrimethamine]	-0.01
CN[C@H](CC(C)C)C(=O)N[C@H]1C(=O)N[C@@H](CC(N)=O)C(=O)N[C@H]2C(=O)N[C@H]3C(=O)N[C@H](C(=O)N[C@H](C(=O)O)c4cc(O)cc(O)c4-c4cc3ccc4O)[C@H](O)c3ccc(c(Cl)c3)Oc3cc2cc(c3O[C@@H]2O[C@H](CO)[C@@H](O)[C@H](O)[C@H]2O[C@H]2C[C@](C)(N)[C@H](O)[C@H](C)O2)Oc2ccc(cc2Cl)[C@H]1O [Vancomycin HCl]	-0.35
C=C1CCN([C@H](C)[C@](O)(Cn2cncn2)c2ccc(F)cc2F)CC1 [Efinaconazole]	-0.68
CC(Cc1ccc(O)c(O)c1)C(C)Cc1ccc(O)c(O)c1 (stereo not given) [Nordihydroguaiaretic acid (NDGA)]	-0.02
CO/N=C(\C(=O)N[C@@H]1C(=O)N2C(C(=O)O)=C(CSC(=O)c3ccco3)CS[C@H]12)c1csc(N)n1 [Ceftiofur]	0.57
CCN(CC)CCNC(=O)c1cc(S(C)(=O)=O)ccc1OC [Tiapride Hydrochloride]	0.29
C#CCN(C)Cc1ccccc1 [Pargyline hydrochloride]	0.56
CO[C@H]1C[C@@H]2CC[C@@H](C)[C@@](O)(O2)C(=O)C(=O)N2CCCC[C@H]2C(=O)O[C@H]([C@H](C)C[C@@H]2CC[C@@H](OP(C)(C)=O)[C@H](OC)C2)CC(=O)[C@H](C)/C=C(\C)[C@@H](O)[C@@H](OC)C(=O)[C@H](C)C[C@H](C)/C=C/C=C/C=C/1C [Ridaforolimus (Deforolimus, MK-8669)]	3.51
CO/N=C(\C(=O)N[C@@H]1C(=O)N2C(C(=O)O)=CCS[C@H]12)c1csc(N)n1 [Ceftizoxime sodium]	-0.03
CN1CCCN=C1/C=C/c1cccs1 [Pyrantel Pamoate]	0.04
COc1cccc2c1C(=O)c1c(O)c3c(c(O)c1C2=O)C[C@@](O)(C(=O)CO)C[C@@H]3O[C@H]1C[C@H](N)[C@H](O[C@@H]2CCCCO2)[C@H](C)O1 [Pirarubicin]	5.25
NNc1nncc2ccccc12 [Hydralazine HCl]	0.89
COc1ccc(C2CNC(=O)C2)cc1OC1CCCC1 (stereo not drawn) [S- (+)-Rolipram]	-0.01
C=CC[C@@H]1/C=C(\C)C[C@H](C)C[C@H](OC)[C@H]2O[C@@](O)(C(=O)C(=O)N3CCCC[C@H]3C(=O)O[C@H](/C(C)=C/[C@@H]3CC[C@@H](O)[C@H](OC)C3)[C@H](C)[C@@H](O)CC1=O)[C@H](C)C[C@@H]2OC [Tacrolimus (FK506)]	-0.41
COc1cnc(NS(=O)(=O)c2ccc(N)cc2)nc1 [Sulfameter]	0.75
N[C@H]1CONC1=O [L-Cycloserine]	-0.91
Cc1cc(C)nc(O)n1.O=C(Nc1ccc([N+](=O)[O-])cc1)Nc1ccc([N+](=O)[O-])cc1 [Nicarbazin]	0.5
COc1cc(NS(=O)(=O)c2ccc(N)cc2)ncn1 [Sulfamonomethoxine]	1.19
